# According to PubChem BioAssay (NCI):
# Compounds without any hit were thinned out: in the full panel of roughly 79,000, 15% have a hit. Activity calls are given as the source filed them. No stated cut-off is given here; in the data, active means growth inhibition above about 70%; inactive means the rest.
# Assay: NCI Yeast Anticancer Drug Screen. Data for the rad50EPP+ strain (AID 151);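 further: 0% = growth of vehicle-treated control cultures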
# Conditions: S. cerevisiae rad50 mutant strain, at 1.2 µM, stronger effect = higher value
# Summary of the method: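 Growth inhibition read against vehicle controls in rad50EPP+ yeast, a strain altered in DNA damage repair, after compound exposure.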
row,SMILES,growth inhibition
1,CC(CN(C)C)C(=O)/C=C/c1ccc(Cl)c(Cl)c1 (configuration not stated),2% (inactive)
2,C/C(=N/NC(=S)Nc1ccccc1C)c1ccccn1,3% (inactive)
3,O=C1/C(=C/c2ccc(Cl)c(Cl)c2)CNC/C1=C\c1ccc(Cl)c(Cl)c1,14% (inactive)
4,CC(C)OP(=O)(OC(C)C)C(=NCCO)NNc1ccc([N+](=O)[O-])cc1,-2% (inactive)
5,N#CCC(=O)N/N=C(\c1ccccc1)C(c1ccccc1)C1(O)C(=O)Nc2c(Cl)ccc(Cl)c21 (configuration not stated),2% (inactive)
6,CC(C)(CN1CCCCC1)C(=O)CC(SCCS(=O)(=O)O)c1ccccc1 (configuration not stated),1% (inactive)
7,COC1=CCC23C(=O)C=CC(=O)C2(C1)C(=O)c1ccccc1C3=O (configuration not stated),19% (inactive)
8,CCCCN(CCCC)c1ccc(N=Nc2ccc(S(=O)(=O)O)cc2)cc1,10% (inactive)
9,c1ccc2nc3c(nc2c1)sc1ccccc13,41% (inactive)
10,O=C1c2ccccc2-c2ccc(N=Cc3ccccc3)cc21,-2% (inactive)
11,CNC(=S)N/N=C(/C)CCC/C(C)=N/NC(=S)NC,-9% (inactive)
12,Nc1ccc(/C=C/c2ccc3cccnc3c2)cc1,-2% (inactive)
13,CCOC(=O)Nc1ccc(C)c(NC(=O)OCC)c1,4% (inactive)
14,CCN(CC)CCNc1ccc2nc(C)n3c4ccc(OC)cc4c(=O)c1c23,9% (inactive)
15,O=C(c1cc(=O)c2ccc(O)cc2o1)c1ccc(Cl)cc1Cl,-23% (inactive)
16,O=C(Cc1ccccc1)NN1C(=O)C(Cl)C1c1cc(Br)cc(Br)c1O (configuration not stated),-6% (inactive)
17,O=[N+]([O-])/C=C/c1cc2ccc3ccccc3c2[nH]1,91% (active)
18,Fc1ccc(Nc2ccc3ccccc3c2)cc1,-3% (inactive)
19,O=S1(=O)CCC2=CC(C(F)(F)F)=CC(C(F)(F)F)=CN21,2% (inactive)
20,O=C(Cc1ccccc1)NNc1nc(NNC(=O)c2ccncc2)nc(Nc2ccc([N+](=O)[O-])cc2)n1,4% (inactive)
21,CCCCS/C(=C(/C#N)C(N)=O)c1cc2c([nH]1)CCCC2,11% (inactive)
22,O=C(O)c1ccccc1C(=O)OC1CCc2ccccc2C1 (configuration not stated),0% (inactive)
23,CCOC(=O)/C(=C\c1cccc(C)c1)C(C)=O,48% (inactive)
24,Cc1cccc2c(Cl)c3cccc(C)c3nc12,2% (inactive)
25,N#CSCC1COc2ccccc2O1 (configuration not stated),-28% (inactive)
26,Cc1ccc(S(=O)(=O)NC(=O)C2C(=O)CC3(CCCCC3)CC2=O)cc1,-3% (inactive)

# Same assay, conditions: S. cerevisiae rad50 mutant strain, at 3.7 µM, stronger effect = higher value
row,SMILES,growth inhibition
1,CC(CN(C)C)C(=O)/C=C/c1ccc(Cl)c(Cl)c1 (configuration not stated),10% (inactive)
2,C/C(=N/NC(=S)Nc1ccccc1C)c1ccccn1,6% (inactive)
3,O=C1/C(=C/c2ccc(Cl)c(Cl)c2)CNC/C1=C\c1ccc(Cl)c(Cl)c1,27% (inactive)
4,CC(C)OP(=O)(OC(C)C)C(=NCCO)NNc1ccc([N+](=O)[O-])cc1,34% (inactive)
5,N#CCC(=O)N/N=C(\c1ccccc1)C(c1ccccc1)C1(O)C(=O)Nc2c(Cl)ccc(Cl)c21 (configuration not stated),10% (inactive)
6,CC(C)(CN1CCCCC1)C(=O)CC(SCCS(=O)(=O)O)c1ccccc1 (configuration not stated),0% (inactive)
7,COC1=CCC23C(=O)C=CC(=O)C2(C1)C(=O)c1ccccc1C3=O (configuration not stated),17% (inactive)
8,CCCCN(CCCC)c1ccc(N=Nc2ccc(S(=O)(=O)O)cc2)cc1,8% (inactive)
9,c1ccc2nc3c(nc2c1)sc1ccccc13,92% (active)
10,O=C1c2ccccc2-c2ccc(N=Cc3ccccc3)cc21,24% (inactive)
11,CNC(=S)N/N=C(/C)CCC/C(C)=N/NC(=S)NC,17% (inactive)
12,Nc1ccc(/C=C/c2ccc3cccnc3c2)cc1,1% (inactive)
13,CCOC(=O)Nc1ccc(C)c(NC(=O)OCC)c1,8% (inactive)
14,CCN(CC)CCNc1ccc2nc(C)n3c4ccc(OC)cc4c(=O)c1c23,9% (inactive)
15,O=C(c1cc(=O)c2ccc(O)cc2o1)c1ccc(Cl)cc1Cl,-7% (inactive)
16,O=C(Cc1ccccc1)NN1C(=O)C(Cl)C1c1cc(Br)cc(Br)c1O (configuration not stated),1% (inactive)
17,O=[N+]([O-])/C=C/c1cc2ccc3ccccc3c2[nH]1,94% (active)
18,Fc1ccc(Nc2ccc3ccccc3c2)cc1,-3% (inactive)
19,O=S1(=O)CCC2=CC(C(F)(F)F)=CC(C(F)(F)F)=CN21,16% (inactive)
20,O=C(Cc1ccccc1)NNc1nc(NNC(=O)c2ccncc2)nc(Nc2ccc([N+](=O)[O-])cc2)n1,10% (inactive)
21,CCCCS/C(=C(/C#N)C(N)=O)c1cc2c([nH]1)CCCC2,13% (inactive)
22,O=C(O)c1ccccc1C(=O)OC1CCc2ccccc2C1 (configuration not stated),-4% (inactive)
23,CCOC(=O)/C(=C\c1cccc(C)c1)C(C)=O,31% (inactive)
24,Cc1cccc2c(Cl)c3cccc(C)c3nc12,5% (inactive)
25,N#CSCC1COc2ccccc2O1 (configuration not stated),-18% (inactive)
26,Cc1ccc(S(=O)(=O)NC(=O)C2C(=O)CC3(CCCCC3)CC2=O)cc1,-21% (inactive)
